# Measured values reported in PubChem BioAssay (Tox21).
# Values without a mark were called inactive. Inconclusive results are not listed. Entries that show only a call come without a potency. Active and inactive are the calls of the source. Unless noted, the call rests on the fitted dose curve.
# Legend:
# [1] = Nuclear factor erythroid 2-related factor 2/antioxidant responsive element (Nrf2/ARE) small molecule agonists: qHTS cell viability counter screen in human keratinocytes (AID 1919968; active means well fitted curve in the direction sought with a large enough effect in the repeat runs; an effect the other way counts as inactive or inconclusive; further: nearly all actives have a fitted effect of over 55% in size)
# Outline: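 HaCaT ARE reporter line, 1,500 cells/well; 5 h settle, 37 C/5% CO2; cpd in DMSO pinned; 23 h exposure; CellTiter-Fluor, 1 h; fluorescence.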
# [2] = target: Gonadotropin-releasing hormone receptor (Homo sapiens) (UniProt P30968); experiment: Human gonadotropin-releasing hormone receptor (GnRHR) small molecule agonists, calcium flux assay in GnRHR-HEK293 cells (AID 1920063); further: nearly all actives have a fitted effect of over 35% in size
# Sequence of Gonadotropin-releasing hormone receptor (Homo sapiens) (P30968 whole entry, looked up): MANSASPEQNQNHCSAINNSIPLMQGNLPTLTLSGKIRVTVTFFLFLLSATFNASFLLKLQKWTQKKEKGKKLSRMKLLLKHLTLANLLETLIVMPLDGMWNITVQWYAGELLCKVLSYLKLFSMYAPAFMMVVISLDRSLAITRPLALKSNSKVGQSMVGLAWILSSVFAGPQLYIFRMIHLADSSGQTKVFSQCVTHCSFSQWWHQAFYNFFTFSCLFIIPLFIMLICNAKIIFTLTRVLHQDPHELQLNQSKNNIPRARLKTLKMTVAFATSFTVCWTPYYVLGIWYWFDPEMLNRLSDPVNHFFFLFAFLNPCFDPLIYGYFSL
# Outline: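 GnRHR-HEK293, 1500 cells/well, 18 h 37 C/5% CO2; Ca dye 1 h 37 C; cpd pinned (DMSO), agonist mode; kinetic FL 480/540, 3 min, 1 s reads; 15 conc, n=3.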
# [3] = target: KiSS-1 receptor (Homo sapiens) (UniProt Q969F8); experiment: Human kisspeptin (KISS1R) small molecule agonists, calcium flux assay in KISS1R-HEK293 cells (AID 1920064; active means well fitted curve in the direction sought with a large enough effect in the repeat runs; an effect the other way counts as inactive or inconclusive)
# Sequence of KiSS-1 receptor (Homo sapiens) (Q969F8 whole entry, looked up): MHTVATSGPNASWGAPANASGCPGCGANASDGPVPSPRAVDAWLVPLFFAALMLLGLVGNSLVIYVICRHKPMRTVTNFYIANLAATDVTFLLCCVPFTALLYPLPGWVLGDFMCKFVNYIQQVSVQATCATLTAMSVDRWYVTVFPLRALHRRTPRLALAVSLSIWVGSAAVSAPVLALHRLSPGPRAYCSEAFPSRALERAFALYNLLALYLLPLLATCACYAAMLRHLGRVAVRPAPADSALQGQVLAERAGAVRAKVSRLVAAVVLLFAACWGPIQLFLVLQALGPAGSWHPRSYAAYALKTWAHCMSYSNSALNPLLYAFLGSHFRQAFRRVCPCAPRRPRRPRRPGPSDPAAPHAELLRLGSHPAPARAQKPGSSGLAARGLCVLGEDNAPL
# Outline: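 Stable human KISS1R HEK293 line; 18 h plating, 37 C/5% CO2; calcium dye 1 h 37 C; compound pin transfer; kinetic fluorescence Ex/Em 480/540, 3 min.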
# [4] = G protein-coupled receptor (GPCR) small molecule agonists, calcium flux assay: HEK293 wild type cell line counter screen (AID 1920065)
# Outline: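 Kinetic fluorescence at Ex/Em 480/540, recorded every second over 3 min, served as the read-out after compound addition. Each compound was tested at 15 concentrations in triplicate on cells pre-loaded with calcium dye for 1 h.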
# [5] = p53 small molecule agonists, cell-based qHTS assay with human liver microsomes: qHTS cell viability counter screen (AID 1963579); further: nearly all actives have a fitted effect of over 45% in size
# Outline: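 Luminescent CellTiter-Glo read-out, 30 min at room temperature, gauged cytotoxicity in p53RE-bla cells exposed 16 h at 37 C to DMSO-dissolved compounds with metabolic activation by human liver microsomes and NADPH, each 0.5 mg/mL final.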
# [6] = p53 small molecule agonists, cell-based qHTS assay with rat liver microsomes: qHTS cell viability counter screen (AID 1963580); further: nearly all actives have a fitted effect of over 45% in size; further: potency means the concentration at half of the fitted maximal effect
# Outline: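 Intracellular ATP, by CellTiter-Glo luminescence, defines viability. HCT-116 p53RE-bla cells, 4,000 per well, were compound-treated in the presence of rat liver microsomes and NADPH for 16 h at 37 C.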
# [7] = target: 5-hydroxytryptamine receptor 2A (Homo sapiens) (UniProt P28223); experiment: 5-hydroxytryptamine receptor 2A (HTR2A) small molecule antagonists, cell-based qHTS assay (AID 1963586); further: nearly all actives have a fitted effect of over 45% in size; further: potency means the concentration at half of the fitted maximal effect
# Sequence of 5-hydroxytryptamine receptor 2A (Homo sapiens) (P28223 whole entry, looked up): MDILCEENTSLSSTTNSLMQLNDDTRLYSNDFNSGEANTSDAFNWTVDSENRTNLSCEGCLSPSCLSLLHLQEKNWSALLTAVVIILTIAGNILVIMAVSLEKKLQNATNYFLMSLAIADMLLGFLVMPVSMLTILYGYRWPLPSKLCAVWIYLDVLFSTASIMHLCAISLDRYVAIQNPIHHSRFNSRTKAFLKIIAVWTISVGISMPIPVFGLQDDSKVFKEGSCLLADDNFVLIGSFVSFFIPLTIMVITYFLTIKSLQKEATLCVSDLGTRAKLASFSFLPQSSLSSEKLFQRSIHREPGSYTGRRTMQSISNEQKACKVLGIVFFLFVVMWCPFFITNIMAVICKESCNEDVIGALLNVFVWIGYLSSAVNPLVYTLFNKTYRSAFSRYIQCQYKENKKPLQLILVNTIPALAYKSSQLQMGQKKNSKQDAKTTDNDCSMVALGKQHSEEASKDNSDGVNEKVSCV
# Outline: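 Antagonist-mode intracellular calcium assay: DOI (4 nM) added after 5 min compound pre-incubation at room temperature to dye-loaded HTR2A-CHO cells. Fluorescence followed for 3 min, sampled every second.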
# [8] = target: Muscarinic acetylcholine receptor M1 (Homo sapiens) (UniProt P11229); experiment: Cholinergic receptor muscarinic 1 (CHRM1) small molecule antagonists, cell-based qHTS assay (AID 1963588); further: nearly all actives have a fitted effect of over 40% in size
# Sequence of Muscarinic acetylcholine receptor M1 (Homo sapiens) (P11229 whole entry, looked up): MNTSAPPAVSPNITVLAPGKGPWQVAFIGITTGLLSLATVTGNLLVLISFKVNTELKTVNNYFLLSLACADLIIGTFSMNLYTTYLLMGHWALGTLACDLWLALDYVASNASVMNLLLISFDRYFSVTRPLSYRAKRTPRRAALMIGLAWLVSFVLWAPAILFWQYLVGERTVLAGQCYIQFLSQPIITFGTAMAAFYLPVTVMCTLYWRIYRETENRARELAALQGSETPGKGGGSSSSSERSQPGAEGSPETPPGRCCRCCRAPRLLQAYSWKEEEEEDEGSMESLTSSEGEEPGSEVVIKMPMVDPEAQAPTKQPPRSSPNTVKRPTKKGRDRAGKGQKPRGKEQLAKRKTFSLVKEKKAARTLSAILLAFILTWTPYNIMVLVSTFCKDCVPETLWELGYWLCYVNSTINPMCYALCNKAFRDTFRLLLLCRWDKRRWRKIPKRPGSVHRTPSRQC
# Outline: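 CHRM1-CHO calcium-flux assay, antagonist mode. Cells were seeded 18 h, dye-loaded 1 h at 37 C and given compound for 5 min at RT, then acetylcholine was added at 50nM. FDSS fluorescence was read 3 min; 15 concentrations, three runs.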
# [9] = target: Muscarinic acetylcholine receptor M1 (Homo sapiens) (UniProt P11229); experiment: Cholinergic receptor muscarinic 1 (CHRM1) small molecule agonists, cell-based qHTS assay (AID 1963589); further: nearly all actives have a fitted effect of over 35% in size
# Outline: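 Human M1 in stable CHO line; 18 h plating, 1 h dye load 37 C; cpd added (agonist mode); Ca2+ fluorescence kinetic read, 1 s intervals; 15 conc, 3 runs.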
# [10] = cAMP Responsive Elements (CRE) small molecule agonists, cell-based qHTS assay (AID 1963590)
# Outline: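 HEK 293T CRE-bla, 2,000 cells/well, 18 h preincubation 37 C/5% CO2; cpds (DMSO) pinned, 3 h; LiveBLAzer B/G FRET substrate, 2 h RT.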
# [11] = cAMP Responsive Elements (CRE) small molecule antagonists, cell-based qHTS assay (AID 1963591; active means well fitted inhibition curve with a large enough effect in the signal ratio in the repeat runs, not every such curve was filed as active; the % refers to the signal ratio)
# Outline: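 Beta-lactamase reporter read by FRET substrate (LiveBLAzer B/G) after 2 h at room temperature. CRE-bla HEK293T cells had received compound plus 0.25 uM (final) NKH477 for 3 h at 37 °C.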
# [12] = target: Beta-2 adrenergic receptor (Homo sapiens) (UniProt P07550); experiment: Adrenergic beta2 receptor (ADRB2) small molecule antagonists, cell-based qHTS assay (AID 1963592); further: series mostly up to about 92 µM; nearly all actives have a fitted effect of over 50% in size
# Sequence of Beta-2 adrenergic receptor (Homo sapiens) (P07550 whole entry, looked up): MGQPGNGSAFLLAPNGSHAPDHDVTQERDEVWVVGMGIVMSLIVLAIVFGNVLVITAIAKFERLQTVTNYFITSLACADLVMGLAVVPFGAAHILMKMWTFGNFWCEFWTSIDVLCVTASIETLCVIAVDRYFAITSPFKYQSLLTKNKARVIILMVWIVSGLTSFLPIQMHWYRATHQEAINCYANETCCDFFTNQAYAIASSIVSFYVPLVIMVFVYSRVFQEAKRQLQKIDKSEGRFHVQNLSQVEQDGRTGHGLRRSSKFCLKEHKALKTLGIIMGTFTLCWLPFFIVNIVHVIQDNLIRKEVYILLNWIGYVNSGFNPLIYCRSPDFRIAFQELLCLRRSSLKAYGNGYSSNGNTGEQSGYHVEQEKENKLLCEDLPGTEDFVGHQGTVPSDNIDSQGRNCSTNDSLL
# Outline: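 Cells (CHO, stable ADRB2 overexpression) incubated 18-20hr at 37C; compounds added from DMSO; agonist mix (1nM isoproterenol, 100uM IBMX, 25uM Ro-20-1724) added; 0.5hr RT; d2-cAMP and anti-cAMP-cryptate added; 1hr RT; 665/615 nm read.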
# [13] = target: D(2) dopamine receptor (Homo sapiens) (UniProt P14416); experiment: Dopamine D2 receptor (DRD2) small molecule agonists, cell-based qHTS assay (AID 1963594); further: nearly all actives have a fitted effect of over 35% in size
# Sequence of D(2) dopamine receptor (Homo sapiens) (P14416 whole entry, looked up): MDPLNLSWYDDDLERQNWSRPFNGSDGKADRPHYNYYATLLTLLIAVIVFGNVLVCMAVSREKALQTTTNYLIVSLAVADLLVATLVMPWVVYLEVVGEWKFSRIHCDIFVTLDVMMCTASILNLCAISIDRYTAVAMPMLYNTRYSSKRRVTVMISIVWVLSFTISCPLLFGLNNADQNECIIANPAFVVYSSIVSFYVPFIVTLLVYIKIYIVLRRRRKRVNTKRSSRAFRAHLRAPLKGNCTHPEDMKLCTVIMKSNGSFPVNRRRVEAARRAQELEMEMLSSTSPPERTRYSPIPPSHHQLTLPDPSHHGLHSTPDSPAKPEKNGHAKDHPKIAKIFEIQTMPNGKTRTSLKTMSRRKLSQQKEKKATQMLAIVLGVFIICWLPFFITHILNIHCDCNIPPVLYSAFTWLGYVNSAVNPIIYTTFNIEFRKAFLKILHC
# Outline: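 cAMP accumulation in DRD2-HEK293 cells measured by HTRF after 1 h detection; compounds added 10 min before NKH477 (200nM […]) forskolin-analogue stimulation, 30 min at room temperature, with Ro20-1724 present at 0.1 mM final.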
# [14] = target: D(2) dopamine receptor (Homo sapiens) (UniProt P14416); experiment: Dopamine D2 receptor (DRD2) small molecule antagonists, cell-based qHTS assay (AID 1963595; active means well fitted inhibition curve with a large enough effect in the signal ratio in the repeat runs, with a control signal flat; the % refers to the signal ratio)
# Outline: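 In this cell-based antagonist screen, compounds act for 10 min at room temperature before a 30 min challenge with 12 nM quinpirole and 200 nM NKH477. cAMP is quantified by HTRF competition in DRD2-HEK293 cells containing 0.1 mM Ro20-1724.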
# [15] = p53 small molecule agonists, cell-based qHTS assay: qHTS cell viability counter screen (AID 1963581); further: nearly all actives have a fitted effect of over 45% in size
# Outline: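 HCT-116 p53RE-bla cells, 4,000/well, plated 5 h before compound pin transfer; 16 h at 37 C; bla substrate 2 h RT; then CellTiter-Glo, 30 min RT, luminescence.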
# [16] = target: 5-hydroxytryptamine receptor 2A (Homo sapiens) (UniProt P28223); experiment: 5-hydroxytryptamine receptor 2A (HTR2A) small molecule agonists, cell-based qHTS assay (AID 1963587); further: nearly all actives have a fitted effect of over 30% in size; further: potency means the concentration at half of the fitted maximal effect
# Outline: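 Kinetic calcium-flux fluorescence (2 min, 1 sec intervals) after compound addition in agonist mode. HTR2A-CHO cells were cultured 18 h, then dye-loaded 1 h at 37 C.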
# [17] = target: Beta-2 adrenergic receptor (Homo sapiens) (UniProt P07550); experiment: Adrenergic beta2 receptor (ADRB2) small molecule agonists, cell-based qHTS assay (AID 1963593);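 further: CHO cells stably overexpressing human ADRB2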
# Outline: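 CHO cells stably over-expressing ADRB2 were plated overnight at 37C, then dosed with compounds plus a stimulation mix containing 100uM IBMX and 25uM Ro-20-1724 for 0.5hr at room temperature. cAMP was measured by HTRF competition, 1hr.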
# [18] = p53 small molecule agonists, cell-based qHTS assay with human liver microsomes (AID 1963577);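 further: p53 response element beta-lactamase reporter cells with liver microsomes plus NADPH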
# Outline: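 p53RE-bla cells; 5 h settle, 37 C/5% CO2; cpd + HLM 0.5 mg/mL + NADPH 0.5 mg/mL (final); 16 h 37 C; LiveBLAzer 2 h RT dark; fluorescence readout.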
# [19] = p53 small molecule agonists, cell-based qHTS assay with rat liver microsomes (AID 1963578)
# Outline: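 Rat liver microsome activation: microsomes 0.5 mg/mL, NADPH 0.5 mg/mL final; p53RE-bla cells, 16 h 37 C; LiveBLAzer readout, 2 h RT dark.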
# [20] = p53 small molecule agonists, cell-based qHTS assay (AID 1963582; active means well fitted activation curve with a large enough effect in the signal ratio in the repeat runs, not every such curve was filed as active; the % refers to the signal ratio)
# Outline: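 Reporter line: p53RE-bla. Pre-incubation 5 h, 37 C, 5% CO2; compound (DMSO, pin tool) 16 h, 37 C; B/G FRET substrate 2 h RT; fluorescence intensity read.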
Structure (SMILES),Potency [1],Potency [2],Potency [3],Potency [4],Potency [5],Potency [6],Potency [7],Potency [8],Potency [9],Potency [10],Potency [11],Potency [12],Potency [13],Potency [14],Potency [15],Potency [16],Potency [17],Potency [18],Potency [19],Potency [20]
BrCC1CO1 (stereo unspecified),inactive,inactive,inactive,inactive,inactive,inactive,inactive,inactive,inactive,inactive,inactive,inactive,inactive,inactive,,,,,,
Cc1ccc(C)c2ccccc12,inactive,inactive,inactive,inactive,inactive,inactive,,inactive,inactive,inactive,inactive,inactive,inactive,,inactive,inactive,inactive,,,
COC1=CC(=O)O[C@@H](/C=C/c2ccccc2)C1,inactive,inactive,inactive,,inactive,inactive,inactive,inactive,inactive,,,inactive,inactive,inactive,inactive,inactive,,inactive,inactive,inactive
O=[N+]([O-])[O-].[Tl+],inactive,inactive,inactive,inactive,inactive,inactive,inactive,,inactive,inactive,inactive,inactive,,inactive,inactive,inactive,,,,
CCCCn1cc[n+](C)c1.[Cl][Fe-]([Cl])([Cl])[Cl],inactive,inactive,inactive,inactive,inactive,,inactive,inactive,inactive,inactive,inactive,inactive,inactive,inactive,inactive,inactive,inactive,,,
CC(=O)[O-].CC(=O)[O-].CC(=O)[O-].[Cr+3],inactive,inactive,inactive,inactive,inactive,,inactive,,inactive,,inactive,inactive,,inactive,inactive,inactive,,,,
CC(=O)[O-].[Tl+],inactive,inactive,inactive,inactive,inactive,inactive,inactive,inactive,inactive,inactive,,inactive,inactive,inactive,,inactive,,,,
OCCCBr,inactive,inactive,inactive,,,1.45 µM (active),inactive,inactive,inactive,inactive,inactive,inactive,,inactive,,inactive,,inactive,inactive,inactive
CCc1ccc(C2CCNCC2)cc1,,inactive,inactive,inactive,inactive,inactive,18.3 µM (active),inactive,inactive,,inactive,,inactive,inactive,,8.49 µM (active),,inactive,inactive,inactive
CN(C)CCc1c[nH]c2ccc(O)cc12,,inactive,inactive,inactive,inactive,inactive,inactive,inactive,inactive,inactive,inactive,,,,inactive,,,inactive,inactive,inactive
CC(Cc1ccccc1)NCCCCl (stereo unspecified),,inactive,inactive,inactive,inactive,inactive,,inactive,inactive,inactive,,inactive,inactive,inactive,,inactive,inactive,inactive,inactive,inactive
ClC1=C(Cl)C2(Cl)C(CBr)CC1(Cl)C2(Cl)Cl (stereo unspecified),,inactive,inactive,inactive,inactive,inactive,inactive,inactive,inactive,inactive,inactive,inactive,inactive,inactive,inactive,inactive,inactive,inactive,inactive,inactive
c1ccc2c(c1)OCC(C1=NCCN1)O2 (stereo unspecified),,inactive,inactive,inactive,inactive,inactive,inactive,inactive,inactive,inactive,inactive,inactive,inactive,,,inactive,,inactive,inactive,inactive
